Bioassay records from PubChem.
Pf Dd2 growth: inhibitors of Plasmodium falciparum Dd2 growth; AID 1159554; activity change, % at 10 µM; P. falciparum Dd2 growth, SYBR Green, 72 h; stronger effect = lower value; 94,000 tested, 2.3% active; in the data active means activity change below about -80%; inconclusive means no clear call, values can overlap the other calls
C diff growth: blocks growth of Clostridium difficile; Clostridium difficile clinical isolate growth, OD600, 24 h; stronger effect = lower value; growth activity, negative = inhibition, % at 16 µg/mL (by protocol); 86,000 tested, 0.25% active; AID 1259249;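 active means mean growth activity at or below -80% and every replicate also at or below -80%; inconclusive means mean at or below -80% but some replicate above -80%; inactive means mean growth activity above -80%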;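 further: 0% = DMSO wells and -100% = levofloxacin 16 µg/mL wells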
T cruzi growth-1: inhibitors of T. cruzi proliferation; AID 624255; 77,000 tested, 5.9% active; T. cruzi beta-gal in NIH3T3, GalScreen luminescence, 90 h; inhibition, % at 8.34 µM;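 active means mean inhibition above about 93%, with at least 55% of replicates each passing it, limit read from the data, passing the limit was not always enough; inconclusive means only one of those two conditions holds; inactive means neither condition holds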
T cruzi growth-2: Trypanosoma cruzi proliferation inhibition. shares compounds with T cruzi growth-1. T. cruzi beta-gal in NIH3T3, GalScreen luminescence, 90 h. inhibition, % at 8.35 µM. 5,600 tested, 72% active. AID 651739;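 active means mean replicate inhibition above about 95% and at least 55% of replicates individually reaching it, limit read from the data; inconclusive means only one of the two criteria is met; inactive means neither criterion is met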
T cruzi growth-3: inhibitors of T. cruzi proliferation | shares compounds with T cruzi growth-1 | T. cruzi beta-gal in NIH3T3, GalScreen luminescence, 90 h | inhibition, % at 2.09 µM | 5,600 tested, 21% active;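 active means mean inhibition above about 95%, with at least 55% of replicates also reaching it, limit read from the data; inconclusive means meets just one of the two conditions; inactive means meets neither condition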;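 further: plate controls were neutral control median for no effect and positive control median for full effect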
NIH3T3 tox: cytotoxicity in mouse NIH/3T3 fibroblasts; shares compounds with T cruzi growth-1; NIH/3T3 viability, CellTiter-Glo ATP luminescence, 90 h; cytotoxicity (signal decrease), % at 8.35 µM; 5,600 tested, 14% active;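 active means mean signal decrease across replicates above about 35% based on untreated-well scatter, with enough replicates individually passing, limit read from the data; inconclusive means no rule stated though some were filed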;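 further: 0% = median of neutral control wells and 100% = median of positive control wells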
NIH3T3 tox 2: kills mouse NIH/3T3 fibroblasts | shares compounds with T cruzi growth-1 | NIH/3T3 viability, CellTiter-Glo ATP luminescence, 90 h | inhibition, % at 24.9 µM | 5,600 tested, 56% active;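 active means mean loss of cell viability signal at or above a set limit, and enough replicates individually reaching it; inconclusive means meets only the mean limit or only the replicate share; inactive means meets neither condition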;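 further: 0% = median of neutral control wells and 100% = median of positive control wells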
* marks the source's active call; other numbers are inactive results; ? = inconclusive; · = no result shown; ! = repeats disagree. A selection: hits, their analogues and other compounds. The true share with any hit is near 6.7%.

SMILES	Pf Dd2 growth	C diff growth	T cruzi growth-1	T cruzi growth-2	T cruzi growth-3	NIH3T3 tox	NIH3T3 tox 2
C[C@H](CO)N1C[C@H](C)[C@H](CN(C)Cc2ccc3cccnc3c2)OCc2cnnn2CCCC1=O	2	1	111*	-24	-94	-3	4
COc1cccc(CNC(=O)C[C@@H]2CC[C@H](NC(=O)C3CCOCC3)[C@H](CO)O2)c1	4	-6	-21	·	·	·	·
COc1ccc(CN2C[C@@H](C)[C@@H](OC)CN(C)C(=O)c3cc(NC(C)=O)ccc3OC[C@H]2C)cc1	12	·	-44	·	·	·	·
C[C@H](O)C#Cc1ccc([C@@H]2[C@@H](CO)N3CCCCN(S(=O)(=O)c4ccccc4)C[C@H]23)cc1	-38	-8	111*	61	-18	16	8
COc1ccccc1C#Cc1ccc([C@@H]2[C@@H](C#N)N(C(=O)C3CCCCC3)[C@@H]2CO)cc1	-51	-3	·	·	·	·	·
C[C@H](CO)N1C[C@H](C)[C@H](CN(C)C(=O)c2ccc(F)cc2)Oc2cc(C3=CCCC3)ccc2S1(=O)=O	-17	19	·	·	·	·	·
CC(C)NC(=O)N1[C@@H](C#N)[C@@H](c2ccc(C#CC3CCCC3)cc2)[C@@H]1CO	-8	3	105*	101*	77	8	27*
C[C@@H]1CCCCO[C@H](CN(C)S(=O)(=O)c2ccc(Cl)cc2)[C@@H](C)CN([C@@H](C)CO)C(=O)c2cc(NS(=O)(=O)c3cccs3)ccc2O1	·	-1	110*	113*	70	7	3
C[C@H]1CN([C@@H](C)CO)C(=O)c2cc(NC(=O)Nc3cccc4ccccc34)ccc2O[C@@H]1CN(C)Cc1ccc(Cl)c(Cl)c1	-24	-2	101	·	·	·	·
C[C@H](CO)N1C[C@H](C)[C@@H](CN(C)Cc2ccccc2)Oc2cc(C#CC(C)(C)O)ccc2S1(=O)=O	-12	-5	89	·	·	·	·
C[C@@H]1CCCCO[C@H](CN(C)C(=O)Nc2ccc(F)cc2)[C@H](C)CN([C@@H](C)CO)C(=O)c2cc(NC(=O)c3ccccc3)ccc2O1	-62	1	86	·	·	·	·
COc1cccc(-c2ccc3c(c2)[C@H]2[C@H](CCN2C(=O)CN2CCOCC2)[C@@H](CO)N3)c1	-16	-9	?	87	34	-9	-2
C[C@H](O)C#Cc1ccc([C@H]2[C@@H](CO)N3CCCCN(C(=O)c4ccncc4)C[C@@H]23)cc1	19	-1	12	·	·	·	·
C[C@@H]1CN([C@@H](C)CO)C(=O)c2cc(NC(=O)Cc3ccccc3)ccc2O[C@H]1CN(C)Cc1ccc(-c2ccccc2)cc1	4	-4	-11	·	·	·	·
C/C=C/c1ccc2c(c1)O[C@H](CN(C)S(=O)(=O)c1ccc(C)cc1)[C@H](C)CN([C@H](C)CO)S2(=O)=O	-11	4	117*	107*	52	6	78*
COc1ccc2c3c(n(C)c2c1)[C@H](CO)N(C)CC31CN(S(=O)(=O)c2cn(C)cn2)C1	9	4	·	·	·	·	·
C[C@@H]1CCCCO[C@H](CN(C)C(=O)Nc2cccc3ccccc23)[C@H](C)CN([C@H](C)CO)C(=O)c2cc(N(C)C)ccc2O1	-53	3	99*	96*	23	11	13
COc1ccc2c3c(n(C)c2c1)[C@H](CO)N(C(=O)C1CCCC1)CC31CN(C(=O)CN(C)C)C1	25	·	·	·	·	·	·
CN1c2ccc(-c3ccc(C#N)cc3)cc2[C@@H]2[C@@H](CCN2C(=O)CC2CC2)[C@@H]1CO	6	6	?	100*	?	47*	80*
C[C@H]1CCCCO[C@@H](CN(C)C(=O)Nc2ccc3c(c2)OCO3)[C@@H](C)CN([C@@H](C)CO)C(=O)c2cc(NC(=O)C3CCCCC3)ccc2O1	-76	-3	77	·	·	·	·
C[C@H]1CN([C@@H](C)CO)C(=O)c2cc(C#CC3CC3)cnc2O[C@@H]1CN(C)C(=O)C1CCCCC1	-23	·	59	·	·	·	·
CO[C@H]1CN(C)C(=O)c2cc(NC(C)=O)ccc2OC[C@H](C)N(Cc2cc(F)ccc2F)C[C@@H]1C	-8	·	21	·	·	·	·
C[C@H](CO)N1C[C@H](C)[C@@H](CN(C)Cc2ccccn2)Oc2cc(-c3ccccc3)ccc2S1(=O)=O	-40	-6	51	·	·	·	·
O=C(C[C@H]1C[C@H]2c3cc(NC(=O)c4ccc5c(c4)OCO5)ccc3O[C@H]2[C@H](CO)O1)NC1CCCC1	-10	·	2	·	·	·	·
C[C@H](CO)N1C[C@H](C)[C@@H](CN(C)Cc2ccc(-c3ccccc3)cc2)Oc2ccc(NC(=O)C3CC3)cc2C1=O	-2	-8	22	·	·	·	·
SMILES	Pf Dd2 growth	C diff growth	T cruzi growth-1	T cruzi growth-2	T cruzi growth-3	NIH3T3 tox	NIH3T3 tox 2
C[C@@H]1CCCCO[C@@H](CN(C)Cc2ccc(C(F)(F)F)cc2)[C@H](C)CN([C@@H](C)CO)C(=O)c2cc(NC(=O)Nc3cccc4ccccc34)ccc2O1	-26	11	123*	111*	110*	2	8
O=C(C[C@@H]1C[C@@H]2c3cc(NC(=O)C4CCOCC4)ccc3O[C@@H]2[C@@H](CO)O1)NCc1ccc(Oc2ccccc2)cc1	-30	·	31	·	·	·	·
CN1C(=O)c2cc(NC(=O)Cc3cccs3)ccc2OC[C@@H]2O[C@@H](CC(=O)N[C@@H]3CCN(Cc4ccccc4)C3)CC[C@@H]21	·	-2	93	·	·	·	·
O=C(c1cnccn1)N1CC[C@@H]2[C@H](CO)Nc3ccc(-c4ccccc4F)cc3[C@@H]21	-28	-10	97	·	·	·	·
COc1ccc(S(=O)(=O)N(C)C[C@H]2Oc3cc(C#CC4CC4)ccc3S(=O)(=O)N([C@H](C)CO)C[C@H]2C)cc1	-61	-1	107*	108*	93	24	59*
C[C@H](CO)N1C[C@H](C)[C@H](CN(C)C(=O)Nc2ccccc2)Oc2c(cccc2N(C)C)C1=O	20	6	28	·	·	·	·
O=C(C[C@H]1CC[C@H]2[C@@H](COC[C@H](O)CN2Cc2cc(F)ccc2F)O1)N1CCc2ccccc2C1	-37	-4	98*	79	0	-8	16
C[C@H]1CCCCO[C@@H](CN(C)S(=O)(=O)c2cn(C)cn2)[C@@H](C)CN([C@@H](C)CO)C(=O)c2cc(NC(=O)Nc3ccccc3)ccc2O1	-29	1	49	·	·	·	·
O=C(Nc1ccc2c(c1)[C@H]1C[C@@H](CC(=O)N3CCc4ccccc4C3)O[C@@H](CO)[C@H]1O2)Nc1ccccc1F	-57	6	·	·	·	·	·
C[C@@H]1CCCCO[C@H](CN(C)C(=O)c2ccccc2)[C@@H](C)CN([C@@H](C)CO)C(=O)c2cc(NC(=O)NC3CCCCC3)ccc2O1	-72	-2	-1	·	·	·	·
COc1ccccc1-c1ccc([C@H]2[C@@H](C#N)N(C(=O)C3CC3)[C@@H]2CO)cc1	9	8	103*	110*	45	3	35*
Cc1ccc(S(=O)(=O)N2CC[C@@H]3[C@H]2c2cc(C#Cc4ccccc4F)ccc2N[C@@H]3CO)cc1	-1	46	?	113*	110*	24	?
COc1ccc(S(=O)(=O)N[C@H]2C=C[C@@H](CC(=O)N3CCN(c4ccccc4)CC3)O[C@H]2CO)cc1	-15	1	10	·	·	·	·
